# Data: paper PMC5540273 (PLoS ONE, 2017)
# Several values for one entry are separate records, joined by “and”; a condition that tells them apart may be missing. Identical values can stand only once. Like-named read-outs stand apart in the source and are kept apart here.
# Legend:
# PAK6 = conditions: n = 1
# PAK7 = conditions: n = 1
# PCTK1 = test system: T1, PCTK1; conditions: concentration: 1 μM, replicates: in singlicate; n = 1
# T1 construct: gene CDK16
# PCTK2 = test system: T2, PCTK2; conditions: concentration: 1 μM, replicates: in singlicate; n = 1
# T2 construct: gene CDK17
# PCTK3 = test system: T3, PCTK3; conditions: n = 1
# T3 construct: gene CDK18
# PDGFRA = conditions: n = 1
# PDGFRB = conditions: n = 1
# PDPK1 = conditions: n = 1
# PFTAIRE2 = conditions: n = 1
# PFTK1 = test system: T4, PFTK1; conditions: n = 1
# T4 construct: gene CDK14
# PHKG1 = conditions: concentration: 1 μM, replicates: in singlicate; n = 1
# PHKG2 = conditions: n = 1
# PIK3C2B = conditions: n = 1
# PIK3C2G = conditions: concentration: 1 μM, replicates: in singlicate; n = 1
# PIK3CA = conditions: concentration: 1 μM, replicates: in singlicate; n = 1
# PIK3CB = conditions: n = 1
# PIK3CD = conditions: n = 1
# PIK3CG = conditions: n = 1
# PIK4CB = test system: T5, PIK4CB; conditions: n = 1
# T5 construct: gene PI4KB
# PIKFYVE = conditions: concentration: 1 μM, replicates: in singlicate; n = 1
# [1] = concentration: 1 μM, replicates: in singlicate
# [2] = concentration: 1 μM,replicates: in singlicate, 1 µM
# 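Further: KINOMEscan kinase panel screen.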
smiles,measurement,setting,value
Cc1ccc(NC(=O)Nc2cccc(Cl)c2)cc1-c1ccc(C(=O)Nc2ccncc2)cc1 [GSK1398468],%Inh,PAK6; [1],0%
same,%Inh,PAK7; [1],1%
same,%Inh,PCTK1,0%
same,%Inh,PCTK2,0%
same,%Inh,PCTK3; [1],0%
same,%Inh,PDGFRA; [1],43%
same,%Inh,PDGFRB; [1],99.9%
same,%Inh,PDPK1; [1],0%
same,%Inh,PFTAIRE2; [1],16%
same,%Inh,PFTK1; [1],20%
same,%Inh,PHKG1,0%
same,%Inh,PHKG2; [1],11%
same,%Inh,PIK3C2B; [1],0%
same,%Inh,PIK3C2G,0%
same,%Inh,PIK3CA,8%
same,%Inh,PIK3CB; [1],0%
same,%Inh,PIK3CD; [1],0%
same,%Inh,PIK3CG; [1],0%
same,%Inh,PIK4CB; [1],0%
same,%Inh,PIKFYVE,2%
Fc1cc(Cl)ccc1Nc1ccnc2cc(I)ccc12 [GW551191],%Inh,PAK6; [1],0%
same,%Inh,PAK7; [1],0%
same,%Inh,PCTK1,4%
same,%Inh,PCTK2,0%
same,%Inh,PCTK3; [1],0%
same,%Inh,PDGFRA; [1],9%
same,%Inh,PDGFRB; [1],88%
same,%Inh,PDPK1; [1],0%
same,%Inh,PFTAIRE2; [1],9%
same,%Inh,PFTK1; [1],4%
same,%Inh,PHKG1,0%
same,%Inh,PHKG2; [1],0%
same,%Inh,PIK3C2B; [1],0%
same,%Inh,PIK3C2G,0%
same,%Inh,PIK3CA,0%
same,%Inh,PIK3CB; [1],0%
same,%Inh,PIK3CD; [1],0%
same,%Inh,PIK3CG; [1],0%
same,%Inh,PIK4CB; [1],0%
same,%Inh,PIKFYVE,0%
C[C@@H]1CCCCN1c1cc(-c2ccc3c(N)n[nH]c3c2)nc(N)n1 [GSK2258759],%Inh,PAK6; [1],0%
same,%Inh,PAK7; [1],0%
same,%Inh,PCTK1,5%
same,%Inh,PCTK2,0%
same,%Inh,PCTK3; [1],0%
same,%Inh,PDGFRA; [1],0%
same,%Inh,PDGFRB; [1],6%
same,%Inh,PFTAIRE2; [1],3%
same,%Inh,PFTK1; [1],17%
same,%Inh,PHKG1,0%
same,%Inh,PHKG2; [1],0%
same,%Inh,PIK3C2B; [1],0%
same,%Inh,PIK3C2G,0%
same,%Inh,PIK3CA,0%
same,%Inh,PIK3CB; [1],0%
same,%Inh,PIK3CD; [1],0%
same,%Inh,PIK3CG; [1],0%
same,%Inh,PIK4CB; [1],0%
same,%Inh,PIKFYVE,7%
COc1ccc(Nc2nccc(-c3cccc(NC(=O)c4cc5cc(F)ccc5[nH]4)c3)n2)cc1 [GSK1229782],%Inh,PAK6; [1],11%
same,%Inh,PAK7; [1],51%
same,%Inh,PCTK1,1%
same,%Inh,PCTK2,18%
same,%Inh,PCTK3; [1],7%
same,%Inh,PDGFRA; [1],33%
same,%Inh,PDGFRB; [1],61%
same,%Inh,PDPK1; [1],21%
same,%Inh,PFTAIRE2; [1],30%
same,%Inh,PFTK1; [1],24%
same,%Inh,PHKG1,19%
same,%Inh,PHKG2; [1],0%
same,%Inh,PIK3C2B; [1],0%
same,%Inh,PIK3C2G,0%
same,%Inh,PIK3CA,0%
same,%Inh,PIK3CB; [1],0%
same,%Inh,PIK3CD; [1],0%
same,%Inh,PIK3CG; [1],2%
same,%Inh,PIK4CB; [1],0%
same,%Inh,PIKFYVE,6%
Cn1cncc1-c1ccc2ncnc(Nc3ccc(OCc4ccccc4)cc3)c2c1 [GW320571],%Inh,PAK6; [1],0%
same,%Inh,PAK7; [1],0%
same,%Inh,PCTK1,0%
same,%Inh,PCTK2,0%
same,%Inh,PCTK3; [1],7%
same,%Inh,PDGFRA; [1],0%
same,%Inh,PDGFRB; [1],9%
same,%Inh,PDPK1; [1],9%
same,%Inh,PFTAIRE2; [1],20%
same,%Inh,PFTK1; [1],0%
same,%Inh,PHKG1,5%
same,%Inh,PHKG2; [1],1%
same,%Inh,PIK3C2B; [1],61%
same,%Inh,PIK3C2G,57%
same,%Inh,PIK3CA,0%
same,%Inh,PIK3CB; [1],0%
same,%Inh,PIK3CD; [1],7%
same,%Inh,PIK3CG; [1],6%
same,%Inh,PIK4CB; [1],0%
same,%Inh,PIKFYVE,0%
CSc1nn2c(=O)cc(N3CCOCC3)nc2n1Cc1cccc(C(F)(F)F)c1C [GSK2363608],%Inh,PAK6; [2],12% and 0%
same,%Inh,PAK7; [2],1% and 0%
same,%Inh,PCTK1,2%
same,%Inh,PCTK2,0%
same,%Inh,PCTK3; [2],0% and 5%
same,%Inh,PDGFRA; [2],15% and 0%
same,%Inh,PDGFRB; [2],12% and 8%
same,%Inh,PDPK1; [2],7% and 0%
same,%Inh,PFTAIRE2; [2],23% and 6%
same,%Inh,PFTK1; [2],21% and 6%
same,%Inh,PHKG1,0%
same,%Inh,PHKG2; [2],5% and 0%
same,%Inh,PIK3C2B; [2],25% and 20%
same,%Inh,PIK3C2G,0%
same,%Inh,PIK3CA,9%
same,%Inh,PIK3CB; [2],97% and 100%
same,%Inh,PIK3CD; 1 µM,94.4% and 94.3%
same,%Inh,PIK3CG; [2],17% and 16%
same,%Inh,PIK4CB; [2],14% and 4%
same,%Inh,PIKFYVE,0%
NC(=O)c1nnc2ccccc2c1N,%Inh,PAK6; [1],4%
same,%Inh,PAK7; [1],0%
same,%Inh,PCTK1,6%
same,%Inh,PCTK2,0%
same,%Inh,PCTK3; [1],7%
same,%Inh,PDGFRA; [1],12%
same,%Inh,PDGFRB; [1],9%
same,%Inh,PDPK1; [1],7%
same,%Inh,PFTAIRE2; [1],14%
same,%Inh,PFTK1; [1],5%
same,%Inh,PHKG1,0%
same,%Inh,PHKG2; [1],10%
same,%Inh,PIK3C2B; [1],40%
same,%Inh,PIK3C2G,14%
same,%Inh,PIK3CA,40%
same,%Inh,PIK3CB; [1],0%
same,%Inh,PIK3CD; [1],39%
same,%Inh,PIK3CG; [1],44%
same,%Inh,PIK4CB; [1],1%
same,%Inh,PIKFYVE,4%
CC(=O)Nc1nc2cnc(Nc3cc(NC(=O)c4cccc(CCC#N)c4)ccc3C)nc2s1,%Inh,PAK6; [1],19%
same,%Inh,PAK7; [1],0%
same,%Inh,PCTK1,9%
same,%Inh,PCTK2,6%
same,%Inh,PCTK3; [1],8%
same,%Inh,PDGFRA; [1],94.3%
same,%Inh,PDGFRB; [1],100%
same,%Inh,PDPK1; [1],4%
same,%Inh,PFTAIRE2; [1],0%
same,%Inh,PFTK1; [1],12%
same,%Inh,PHKG1,0%
same,%Inh,PHKG2; [1],8%
same,%Inh,PIK3C2B; [1],9%
same,%Inh,PIK3C2G,78%
same,%Inh,PIK3CA,2%
same,%Inh,PIK3CB; [1],0%
same,%Inh,PIK3CD; [1],0%
same,%Inh,PIK3CG; [1],8%
same,%Inh,PIK4CB; [1],0%
same,%Inh,PIKFYVE,0%
